Data: the supplement of paper PMC10849652
Targets with a hit are over-represented here; the source holds about 8,800 in all. About 0.5% of all pairs of compound and target were hits.

How the values were obtained:
Test in all cases: log2 fold change, soluble protein after heating vs DMSO (PISA); higher = thermal stabilisation; K562 lysate, 10 uM; active = over 0.2 and 3.5 SD of the protein, either way, in both replicates (recomputed)
[1] = compound: CCCS(=O)(=O)Nc1ccc(F)c(C(=O)c2c[nH]c3ncc(-c4ccc(Cl)cc4)cc23)c1F [vemurafenib]
How it was run: (§1)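 Thermal stability, expressed as log-two fold change relative to solvent controls, is given from duplicates. Crude K562 extract in PBS pH 7.4 with 1 mM MgCl2, at 1 mg/mL protein, was treated with 10 μM compound for 30 min and heated in aliquots for 3 min across 48°C-58°C. After pooling, adjustment to 0.5% NP-40 at 4°C and centrifugation at 21,000xg for 90 min, supernatant protein was measured by TMTpro 16plex LC-MS/MS with channel sums equalised.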

[2] = compound: CCCS(=O)(=O)Nc1ccc(F)c(C(=O)c2c[nH]c3ncc(Cl)cc23)c1F
How it was run: as §1

[3] = compound: CCN(CCCOc1ccc2c(Nc3cc(CC(=O)Nc4cccc(F)c4)[nH]n3)ncnc2c1)CCOP(=O)(O)O [barasertib]
How it was run: as §1

[4] = compound: CC[C@@H]1C(=O)N(C)c2cnc(Nc3ccc(C(=O)NC4CCN(C)CC4)cc3OC)nc2N1C1CCCC1
How it was run: as §1

[5] = compound: CC[C@@H]1C(=O)N(C)c2cnc(Nc3ccc(C(=O)N[C@H]4CC[C@H](N5CCN(CC6CC6)CC5)CC4)cc3OC)nc2N1C(C)C [volasertib]
How it was run: as §1

[6] = compound: CCn1c(C(=O)N(C2CC2)C2CC2)cc2c3c(ncn3C)c(Nc3cc(C)n(C)n3)nc21
How it was run: as §1

[7] = compound: CCn1cc(-c2ccnc3[nH]c(-c4cccc(CN(C)C)c4)cc23)c(-c2ccc(NC(=O)N(C)C)cc2)n1
How it was run: as §1

[8] = compound: CN1CCC(CNc2ccc3ncc(-c4cccc(OC(F)(F)F)c4)n3n2)CC1
How it was run: as §1

[9] = compound: CN1CCN(CCOc2cc(OC3CCOCC3)c3c(Nc4c(Cl)ccc5c4OCO5)ncnc3c2)CC1 [saracatinib]
How it was run: as §1

[10] = compound: CN1CCN(c2nc(C3=C(c4c[nH]c5ccccc45)C(=O)NC3=O)c3ccccc3n2)CC1 [sotrastaurin]
How it was run: as §1

Measured: log2 fold change

RBM4 (UniProt Q9BWF3)
inactive: [1] -0.013 | [2] -0.042 | [3] 0.023 | [4] -0.053 | [5] -0.032 | [6] 0.045 | [8] -0.044 | [9] -0.013 | [10] -0.015
active: [7] 0.344

RFC5 (UniProt P40937)
inactive: [1] 0.034 | [2] -0.003 | [3] -0.017 | [4] -0.039 | [5] -0.079 | [6] 0.022 | [7] 0.137 | [8] 0.005 | [9] 0.008 | [10] 0.043

RPS18 (UniProt P62269)
active: [7] -0.219
inactive: [1] 0.006 | [2] 0.022 | [3] -0.007 | [4] -0.014 | [5] 0.018 | [6] 0.009 | [8] 0.063 | [9] 0.002 | [10] 0

RNF123 (UniProt Q5XPI4)
Chain of UniProt Q5XPI4 (Q5XPI4 whole entry, looked up): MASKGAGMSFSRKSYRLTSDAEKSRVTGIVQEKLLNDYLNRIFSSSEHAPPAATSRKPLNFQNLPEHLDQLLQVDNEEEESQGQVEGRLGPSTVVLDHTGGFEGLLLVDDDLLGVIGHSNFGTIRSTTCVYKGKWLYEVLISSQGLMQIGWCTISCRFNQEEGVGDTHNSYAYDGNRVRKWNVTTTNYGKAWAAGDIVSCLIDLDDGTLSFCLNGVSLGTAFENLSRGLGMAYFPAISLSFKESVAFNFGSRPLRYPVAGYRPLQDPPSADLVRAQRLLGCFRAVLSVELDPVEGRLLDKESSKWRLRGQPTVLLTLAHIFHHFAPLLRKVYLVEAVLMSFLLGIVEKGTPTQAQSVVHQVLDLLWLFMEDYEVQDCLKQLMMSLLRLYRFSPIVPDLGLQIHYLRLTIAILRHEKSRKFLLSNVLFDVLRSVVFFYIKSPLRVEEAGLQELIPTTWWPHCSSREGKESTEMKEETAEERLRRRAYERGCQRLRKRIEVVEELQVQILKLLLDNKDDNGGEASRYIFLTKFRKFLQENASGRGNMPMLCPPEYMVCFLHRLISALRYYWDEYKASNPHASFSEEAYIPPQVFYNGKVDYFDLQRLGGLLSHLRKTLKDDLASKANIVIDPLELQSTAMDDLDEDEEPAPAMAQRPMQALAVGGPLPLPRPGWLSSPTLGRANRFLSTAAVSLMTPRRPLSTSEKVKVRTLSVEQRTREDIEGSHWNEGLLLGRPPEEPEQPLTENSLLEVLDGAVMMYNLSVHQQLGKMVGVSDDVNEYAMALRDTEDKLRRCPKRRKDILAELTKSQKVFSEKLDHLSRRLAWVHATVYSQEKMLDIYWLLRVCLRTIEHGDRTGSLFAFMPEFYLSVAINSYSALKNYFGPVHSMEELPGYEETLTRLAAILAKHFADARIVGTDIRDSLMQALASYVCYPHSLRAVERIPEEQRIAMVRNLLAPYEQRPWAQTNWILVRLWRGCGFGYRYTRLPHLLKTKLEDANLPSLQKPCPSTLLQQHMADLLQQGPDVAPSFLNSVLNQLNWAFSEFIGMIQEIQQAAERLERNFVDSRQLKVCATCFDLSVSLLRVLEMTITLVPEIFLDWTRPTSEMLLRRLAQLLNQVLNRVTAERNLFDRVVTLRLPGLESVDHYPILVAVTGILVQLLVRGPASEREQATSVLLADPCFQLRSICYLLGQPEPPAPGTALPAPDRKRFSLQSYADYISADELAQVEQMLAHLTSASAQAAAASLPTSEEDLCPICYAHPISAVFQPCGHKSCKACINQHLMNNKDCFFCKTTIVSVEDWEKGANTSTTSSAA
inactive: [1] 0.034 | [2] 0.003 | [3] 0.019 | [4] -0.009 | [5] -0.048 | [6] 0.035 | [7] -0.045 | [8] 0.004 | [9] -0.006 | [10] 0.03

RBM22 (UniProt Q9NW64)
inactive: [1] -0.014 | [2] -0.007 | [3] 0.022 | [4] 0.078 | [5] -0.004 | [6] -0.004 | [7] 0.058 | [8] 0.025 | [9] 0.01 | [10] -0.08

RHAG (UniProt Q02094)
active: [7] -0.413
inactive: [1] -0.032 | [2] -0.116 | [3] 0.054 | [4] -0.16 | [5] 0.053 | [6] -0.003 | [8] 0.121 | [9] 0.053 | [10] 0.029

RASA2 (UniProt Q15283)
Chain of UniProt Q15283 (Q15283 whole entry, looked up): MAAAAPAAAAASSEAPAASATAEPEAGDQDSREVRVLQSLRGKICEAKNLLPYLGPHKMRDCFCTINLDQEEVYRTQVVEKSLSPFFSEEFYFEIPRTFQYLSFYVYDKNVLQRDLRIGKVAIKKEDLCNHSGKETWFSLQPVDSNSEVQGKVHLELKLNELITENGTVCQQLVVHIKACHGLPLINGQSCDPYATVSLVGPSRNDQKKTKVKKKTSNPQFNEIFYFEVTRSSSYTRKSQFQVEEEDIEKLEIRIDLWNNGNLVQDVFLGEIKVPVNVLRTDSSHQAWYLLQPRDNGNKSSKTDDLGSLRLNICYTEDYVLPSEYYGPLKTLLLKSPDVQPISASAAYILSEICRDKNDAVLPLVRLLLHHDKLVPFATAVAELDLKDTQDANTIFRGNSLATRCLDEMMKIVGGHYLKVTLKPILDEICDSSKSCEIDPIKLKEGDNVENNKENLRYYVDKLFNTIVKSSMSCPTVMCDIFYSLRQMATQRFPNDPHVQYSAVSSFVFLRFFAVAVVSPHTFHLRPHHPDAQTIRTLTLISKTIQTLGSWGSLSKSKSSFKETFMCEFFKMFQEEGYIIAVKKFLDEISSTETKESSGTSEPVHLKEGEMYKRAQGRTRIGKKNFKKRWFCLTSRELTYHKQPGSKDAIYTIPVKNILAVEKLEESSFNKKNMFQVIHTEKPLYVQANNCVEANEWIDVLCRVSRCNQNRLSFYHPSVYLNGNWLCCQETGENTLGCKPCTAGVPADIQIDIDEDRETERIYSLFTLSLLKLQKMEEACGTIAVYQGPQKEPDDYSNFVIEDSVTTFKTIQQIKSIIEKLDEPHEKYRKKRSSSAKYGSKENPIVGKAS
inactive: [1] 0.069 | [2] 0.025 | [3] -0.02 | [4] -0.055 | [5] -0.018 | [6] 0.02 | [7] -0.028 | [8] -0.013 | [9] 0.068 | [10] -0.017

RAF1 isoform 2 (UniProt P04049)
inactive: [2] -0.142 | [3] 0.068 | [4] -0.159 | [5] -0.083 | [6] -0.029 | [7] -0.028 | [8] -0.037 | [9] -0.014 | [10] -0.041
active: [1] 0.739

RDX (UniProt P35241)
inactive: [1] 0 | [2] -0.008 | [3] 0.003 | [4] 0.016 | [5] 0.017 | [6] -0.018 | [8] -0.109 | [9] -0.018 | [10] -0.013
active: [7] 0.712

RBM5 (UniProt P52756)
inactive: [1] -0.021 | [2] -0.018 | [3] 0.087 | [4] 0.013 | [5] -0.277 | [6] 0.064 | [7] 0.048 | [8] -0.012 | [9] -0.039 | [10] -0.03

RPS6KA1 (UniProt Q15418)
inactive: [1] -0.037 | [2] -0.004 | [3] -0.006 | [4] 0.037 | [5] 0.029 | [6] 0.019 | [7] -0.004 | [8] 0.116 | [9] 0.101 | [10] 0.103

SBF1 isoform 4 (UniProt O95248)
Chain of UniProt O95248 (O95248 whole entry, looked up): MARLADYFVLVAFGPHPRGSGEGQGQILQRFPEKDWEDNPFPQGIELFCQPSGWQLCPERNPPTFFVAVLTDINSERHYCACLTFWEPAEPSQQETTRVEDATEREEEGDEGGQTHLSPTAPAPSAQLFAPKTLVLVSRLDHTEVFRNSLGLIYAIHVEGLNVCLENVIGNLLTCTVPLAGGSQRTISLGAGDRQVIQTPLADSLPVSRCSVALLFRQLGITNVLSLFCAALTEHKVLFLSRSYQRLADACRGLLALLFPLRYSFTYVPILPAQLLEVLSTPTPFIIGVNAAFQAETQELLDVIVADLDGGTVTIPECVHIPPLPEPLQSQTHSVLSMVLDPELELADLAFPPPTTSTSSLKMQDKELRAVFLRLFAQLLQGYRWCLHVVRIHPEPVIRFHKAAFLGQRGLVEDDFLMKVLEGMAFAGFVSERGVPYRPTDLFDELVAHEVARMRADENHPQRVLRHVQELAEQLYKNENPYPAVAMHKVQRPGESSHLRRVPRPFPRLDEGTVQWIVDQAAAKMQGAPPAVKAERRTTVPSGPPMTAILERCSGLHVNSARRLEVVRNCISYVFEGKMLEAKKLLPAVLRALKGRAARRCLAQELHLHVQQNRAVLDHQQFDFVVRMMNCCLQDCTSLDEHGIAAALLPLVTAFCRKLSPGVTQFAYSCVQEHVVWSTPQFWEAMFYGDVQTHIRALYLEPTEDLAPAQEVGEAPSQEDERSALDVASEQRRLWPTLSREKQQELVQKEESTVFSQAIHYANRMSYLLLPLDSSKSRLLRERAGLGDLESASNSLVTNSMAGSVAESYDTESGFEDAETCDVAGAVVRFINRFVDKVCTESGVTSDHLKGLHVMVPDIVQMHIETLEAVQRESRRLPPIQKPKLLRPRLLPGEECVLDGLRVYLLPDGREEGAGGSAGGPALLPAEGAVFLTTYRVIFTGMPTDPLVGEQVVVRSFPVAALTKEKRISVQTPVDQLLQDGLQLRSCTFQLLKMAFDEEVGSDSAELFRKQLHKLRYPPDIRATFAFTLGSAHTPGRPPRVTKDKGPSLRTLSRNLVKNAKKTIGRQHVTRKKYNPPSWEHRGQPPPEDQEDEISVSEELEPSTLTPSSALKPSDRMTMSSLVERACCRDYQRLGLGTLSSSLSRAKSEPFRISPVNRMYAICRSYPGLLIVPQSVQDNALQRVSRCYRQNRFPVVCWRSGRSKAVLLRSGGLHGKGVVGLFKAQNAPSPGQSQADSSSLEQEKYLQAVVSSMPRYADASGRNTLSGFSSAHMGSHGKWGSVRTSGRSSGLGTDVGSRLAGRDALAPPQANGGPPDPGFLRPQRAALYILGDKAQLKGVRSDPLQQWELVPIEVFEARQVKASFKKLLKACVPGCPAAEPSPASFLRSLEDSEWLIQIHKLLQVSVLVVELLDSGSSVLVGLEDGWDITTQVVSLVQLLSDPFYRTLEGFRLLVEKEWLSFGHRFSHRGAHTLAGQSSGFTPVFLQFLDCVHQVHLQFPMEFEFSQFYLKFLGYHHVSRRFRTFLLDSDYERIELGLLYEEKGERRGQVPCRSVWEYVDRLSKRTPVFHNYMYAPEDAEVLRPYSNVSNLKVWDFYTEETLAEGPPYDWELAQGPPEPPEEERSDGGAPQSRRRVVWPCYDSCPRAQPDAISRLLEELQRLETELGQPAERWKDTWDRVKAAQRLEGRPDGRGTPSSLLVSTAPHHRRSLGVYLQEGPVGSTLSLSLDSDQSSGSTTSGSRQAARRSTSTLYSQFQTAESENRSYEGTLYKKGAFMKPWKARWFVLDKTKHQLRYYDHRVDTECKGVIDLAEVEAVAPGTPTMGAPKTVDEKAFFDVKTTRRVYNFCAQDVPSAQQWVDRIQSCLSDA
inactive: [1] 0.118 | [2] 0.012 | [3] 0.033 | [4] 0.071 | [5] -0.111 | [6] 0.014 | [7] -0.107 | [8] 0.029 | [9] 0.062 | [10] 0

RAPGEF2, A0A2R8YGD3
inactive: [1] 0 | [2] 0.013 | [3] 0.144 | [4] 0.093 | [5] -0.015 | [6] -0.029 | [7] 0.325 | [8] 0.05 | [9] 0.01 | [10] -0.003

RAB21 (UniProt Q9UL25)
active: [7] 0.262
inactive: [1] -0.038 | [2] -0.005 | [3] 0.041 | [4] 0.005 | [5] -0.006 | [6] 0.008 | [8] -0.06 | [9] 0.029 | [10] -0.021

RABGGTB (UniProt P53611)
inactive: [1] -0.022 | [2] 0.058 | [3] 0.096 | [4] -0.034 | [5] 0.008 | [6] -0.031 | [7] 0.151 | [8] -0.033 | [9] -0.017 | [10] 0.037

RIOK2 (UniProt Q9BVS4)
inactive: [1] -0.074 | [2] 0.006 | [3] -0.053 | [4] 0.016 | [5] -0.026 | [6] -0.03 | [7] -0.115 | [8] 0.066 | [9] -0.023 | [10] 0.04

RHOA (UniProt P61586)
inactive: [1] 0.003 | [2] -0.005 | [3] -0.07 | [4] 0.069 | [5] 0.009 | [6] 0.042 | [8] -0.06 | [9] 0.009 | [10] 0
active: [7] 0.45

RAB8B (UniProt Q92930)
inactive: [1] -0.137 | [2] 0 | [3] -0.036 | [4] 0.028 | [5] -0.036 | [6] 0.007 | [7] 0.252 | [8] -0.142 | [9] 0.08 | [10] -0.024

REEP5 (UniProt Q00765)
inactive: [1] -0.008 | [2] -0.006 | [3] -0.008 | [4] 0.073 | [5] 0.023 | [6] 0.027 | [7] -0.051 | [8] 0.026 | [9] 0.017 | [10] -0.02

SAR1B (UniProt Q9Y6B6)
inactive: [1] 0.034 | [2] 0 | [3] 0.165 | [4] 0.04 | [5] -0.042 | [6] 0.017 | [7] -0.017 | [8] -0.09 | [9] 0.041 | [10] 0.047

RSU1 (UniProt Q15404)
inactive: [1] -0.006 | [2] 0.005 | [3] -0.067 | [4] 0.026 | [5] 0.022 | [6] 0.004 | [8] -0.143 | [9] -0.032 | [10] -0.019
active: [7] 0.405

RINT1 (UniProt Q6NUQ1)
inactive: [1] 0.065 | [2] 0.022 | [3] 0.095 | [4] -0.055 | [5] -0.113 | [6] 0.088 | [7] -0.048 | [8] -0.044 | [9] 0.095 | [10] 0.058

SEC13 isoform 3 (UniProt P55735)
inactive: [1] -0.001 | [2] -0.004 | [3] -0.031 | [4] -0.013 | [5] 0.007 | [6] 0.003 | [8] -0.042 | [9] -0.027 | [10] -0.015
active: [7] 0.507

R3HCC1 (UniProt Q9Y3T6)
Chain of UniProt Q9Y3T6 (Q9Y3T6 whole entry, looked up, one chain of several): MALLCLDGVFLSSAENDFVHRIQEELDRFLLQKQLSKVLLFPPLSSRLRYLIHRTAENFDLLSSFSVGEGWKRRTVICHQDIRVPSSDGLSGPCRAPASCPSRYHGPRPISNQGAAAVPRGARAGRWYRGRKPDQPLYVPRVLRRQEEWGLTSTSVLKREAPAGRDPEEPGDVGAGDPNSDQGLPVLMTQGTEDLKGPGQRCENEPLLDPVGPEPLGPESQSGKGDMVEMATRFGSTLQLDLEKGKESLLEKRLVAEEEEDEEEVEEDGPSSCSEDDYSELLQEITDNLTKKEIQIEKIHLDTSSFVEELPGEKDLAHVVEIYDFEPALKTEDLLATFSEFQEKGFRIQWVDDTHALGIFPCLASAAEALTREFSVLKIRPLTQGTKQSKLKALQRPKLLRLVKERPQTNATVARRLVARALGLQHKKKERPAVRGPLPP
inactive: [1] 0.07 | [2] 0.036 | [3] 0.009 | [4] 0.044 | [5] -0.015 | [6] -0.022 | [7] -0.066 | [8] 0.082 | [9] 0.029 | [10] 0.021

QRSL1 (UniProt Q9H0R6)
inactive: [1] 0.134 | [2] 0.012 | [3] 0.044 | [4] -0.004 | [5] -0.057 | [6] 0.008 | [7] -0.178 | [8] -0.138 | [9] -0.056 | [10] 0.071

RNF213, A0A0A0MTC1
inactive: [1] 0.017 | [2] 0.025 | [3] 0.076 | [4] -0.038 | [5] -0.077 | [6] 0.027 | [7] -0.05 | [8] -0.053 | [9] 0.027 | [10] 0.043

REEP6 (UniProt Q96HR9)
inactive: [1] 0.072 | [2] 0.021 | [3] 0.093 | [4] -0.022 | [5] 0.077 | [6] 0 | [8] 0.072 | [9] 0.094 | [10] 0.017
active: [7] -0.358

RPAP1 (UniProt Q9BWH6)
inactive: [1] -0.008 | [2] -0.012 | [3] 0.012 | [4] -0.028 | [5] -0.053 | [6] 0 | [7] -0.031 | [8] 0.008 | [9] 0.02 | [10] 0.01

RBBP8 isoform 2 (UniProt Q99708)
inactive: [1] 0.002 | [2] 0.182 | [3] -0.013 | [4] 0.079 | [5] -0.019 | [6] -0.065 | [7] 0.065 | [8] -0.021 | [9] 0.018 | [10] -0.017

REL isoform 2 (UniProt Q04864)
Chain of UniProt Q04864 (Q04864 whole entry, looked up): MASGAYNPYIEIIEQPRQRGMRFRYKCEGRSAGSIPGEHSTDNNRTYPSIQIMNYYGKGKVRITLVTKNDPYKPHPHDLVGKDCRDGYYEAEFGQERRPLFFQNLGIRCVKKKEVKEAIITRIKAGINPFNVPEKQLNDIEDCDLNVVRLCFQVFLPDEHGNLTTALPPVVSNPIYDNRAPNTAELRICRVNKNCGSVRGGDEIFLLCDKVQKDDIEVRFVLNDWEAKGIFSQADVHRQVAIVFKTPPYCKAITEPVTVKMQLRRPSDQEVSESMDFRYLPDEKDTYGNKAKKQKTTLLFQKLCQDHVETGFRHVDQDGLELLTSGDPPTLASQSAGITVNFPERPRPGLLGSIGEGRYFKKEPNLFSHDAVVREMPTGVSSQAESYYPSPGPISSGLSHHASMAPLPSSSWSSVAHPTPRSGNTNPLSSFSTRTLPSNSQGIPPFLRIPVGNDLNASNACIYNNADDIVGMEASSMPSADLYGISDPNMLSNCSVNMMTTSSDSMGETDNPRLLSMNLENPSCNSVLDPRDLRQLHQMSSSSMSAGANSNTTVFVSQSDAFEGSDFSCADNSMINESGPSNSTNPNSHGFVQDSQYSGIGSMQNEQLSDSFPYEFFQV
inactive: [1] -0.035 | [2] 0.017 | [3] 0.033 | [4] 0.049 | [5] -0.032 | [6] 0.025 | [7] 0.02 | [8] -0.174 | [9] -0.002 | [10] -0.022
